The text below walks through data of PMC7819943, “Rice protein-binding microarrays: a tool to detect cis-acting elements near promoter regions in rice”.

In all, about 35,000 sequences were measured (“fluorescence intensity (a.u.)”: median about 10,000, highest 2% from about 52,000 on). This is one part of a sample in which the highest values are shown more often than they occur.

The target in the test is T1, OsWOX13 (Oryza sativa, UniProt Q5QMM3 1-267).
T1 sequence: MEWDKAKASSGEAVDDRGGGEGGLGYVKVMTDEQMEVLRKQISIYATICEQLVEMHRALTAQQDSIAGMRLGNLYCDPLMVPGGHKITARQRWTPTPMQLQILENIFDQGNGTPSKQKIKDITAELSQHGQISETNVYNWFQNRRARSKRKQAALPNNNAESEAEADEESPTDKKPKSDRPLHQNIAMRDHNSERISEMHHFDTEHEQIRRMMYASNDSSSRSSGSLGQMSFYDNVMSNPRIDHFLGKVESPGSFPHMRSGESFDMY
Nature of the test: protein-binding microarray (RPBM); PBS, 2% BSA, 51.3 ng/ul salmon testes DNA, 50 uM zinc acetate, 200 nM TF, 25 C, 1 h; high values mean tight binding. The settings on record: protein: recombinant; tags: N-terminal polyhistidine and DsRed monomer fusion (pET32a); label: CyDye5-dUTP incorporated in the synthesized complementary strand; 3' TTTTT single-stranded linker to array surface; dsDNA, one strand shown. The method, boiled down:
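An Axon 4000B scanner gave the binding signal as per-feature fluorescence intensity in arbitrary units. This followed washing of a custom Agilent array that had been incubated for 1 h at 25 °C with 200 nM protein in PBS, 2% BSA, salmon testes DNA and 50 µM zinc acetate. The proteins were transcription factors fused at the N-terminus to polyhistidine and DsRed, expressed in E. coli BL21-CodonPlus and purified on Ni–NTA.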
Consider “TTATTAGATTGACTATAGATAAATTAGATAAATTGGAGTTCGGAGTCACCTAGTGCAG”, for which the binding signal was 53600 fluorescence intensity (a.u.).
“TTTAATTGGTTAAATGAACTATGTAATGTTATAATTATATCGGAGTCACCTAGTGCAG”: the binding signal was 33200 fluorescence intensity (a.u.).
Then “GTTAATTGATTAGCAAAAGGTACTATACATATATTCTTTTCGGAGTCACCTAGTGCAG”, with 33800 fluorescence intensity (a.u.).
The value for “TTTAATTGAACTTGAGTGGTCCAGGTATTAAATGTGGGTCCGGAGTCACCTAGTGCAG” was 52200 fluorescence intensity (a.u.); that for “TCGCCAATGATTGATCGCCTCATTCCCTCCTCCTCCTCCTCGGAGTCACCTAGTGCAG” was 57300 fluorescence intensity (a.u.).
Then “CTTGATTTATTATTTACCATGTTAGAAATGTTTATTTATACGGAGTCACCTAGTGCAG”, with 29600 fluorescence intensity (a.u.).
For “AGAAATTGATTCGTCGAGGATATTGATCTATTAGTAAATGCGGAGTCACCTAGTGCAG”, the binding signal was 36700 fluorescence intensity (a.u.).
The value for “TACACTAATTAATTAAGCATTAATCGTGGGAAGAGTAACGCGGAGTCACCTAGTGCAG” was 47000 fluorescence intensity (a.u.); that for “AATGCTTGATTGCACTTCGCTGTTCAGTTCATCATGCCTACGGAGTCACCTAGTGCAG” was 27400 fluorescence intensity (a.u.); that for “GTTTATAATAATTAAAACTTAATTAATCACATGTTATTACCGGAGTCACCTAGTGCAG” was 22900 fluorescence intensity (a.u.).
Then “AGTTAATTAATTAATTAGCTACGTACTCTTGTGCCTCTGTCGGAGTCACCTAGTGCAG”, with 54900 fluorescence intensity (a.u.); and “ATATAAATATTAGTAATCAATTGAGGGAACATTTGATTTGCGGAGTCACCTAGTGCAG”, with 11300 fluorescence intensity (a.u.); and “TGAGAGTGGCATTTAATTGAATCCTATTATGATGGTGGCACGGAGTCACCTAGTGCAG”, with 16100 fluorescence intensity (a.u.).
The value for “GGGCCTGGTCCTGATTGGACTTCCTTATCTGTCTATCACACGGAGTCACCTAGTGCAG” was 10700 fluorescence intensity (a.u.); that for “AAATTGTATTCCTAATTGGACTCTCTTTTCCTTTTCTAATCGGAGTCACCTAGTGCAG” was 3430 fluorescence intensity (a.u.).
As for “GACTCTATCTAGAAATTAAATTTAATCAACACATGTAAGTCGGAGTCACCTAGTGCAG”, the binding signal was 12800 fluorescence intensity (a.u.).
The value for “CTAATGACGAATTAATTAGAATTAATAGATTTATCTTGCACGGAGTCACCTAGTGCAG” was 53300 fluorescence intensity (a.u.); that for “ATTGAGTCAATCCACACTTTATTAGCACATTGGCCCACACCGGAGTCACCTAGTGCAG” was 3510 fluorescence intensity (a.u.).
Then “TCTAAACATATCCAGATAAATTATTCTGAGATGAGTCTCACGGAGTCACCTAGTGCAG”, with 3670 fluorescence intensity (a.u.).
With “TTAATTAATTTCTCTAATGATTCTCAATCTTGTGTTCTTCCGGAGTCACCTAGTGCAG”, the binding signal was 28300 fluorescence intensity (a.u.).
The value for “ATTGATCAATCGATCAATCCCTCCTTCCCCATCCAATCCTCGGAGTCACCTAGTGCAG” was 4160 fluorescence intensity (a.u.).
Then “GAAGTTGATTATGAGCTCTTGGATCTTTTGGCAGGTGCAACGGAGTCACCTAGTGCAG”, with 19400 fluorescence intensity (a.u.).
For the sequence “ATTGATGATTGAAATTTGCTGTGCAAATCGAGAACTGAAGCGGAGTCACCTAGTGCAG”, the binding signal was 53500 fluorescence intensity (a.u.).
The value for “TCGTCAGGTTAATCAAGGGAGGATTGAACGAGATTTCGTGCGGAGTCACCTAGTGCAG” was 5920 fluorescence intensity (a.u.); that for “GGAAGAATTGATTGATTAAAGATATATATCGAATATCTGCCGGAGTCACCTAGTGCAG” was 40400 fluorescence intensity (a.u.).
Then “TTTTCTTTCTTGATTGGGAAGGAAATTGGTGGTTAATCTCCGGAGTCACCTAGTGCAG”, with 23700 fluorescence intensity (a.u.); and “TAAGCTAATTTGACCGCTGAAAGTGATGGAAAGCAAGCAACGGAGTCACCTAGTGCAG”, with 4480 fluorescence intensity (a.u.).
The value for “TCAATTAATTGATTTATAATGATTTGGTCTTATCAATCCCCGGAGTCACCTAGTGCAG” was 53400 fluorescence intensity (a.u.).
Turning to “AAACCATTGCAAATTAACTCTCCAAATGGTTTCAGAGACGCGGAGTCACCTAGTGCAG”, the binding signal is 4040 fluorescence intensity (a.u.).
The value for “ATCTTAATTGAAACAAACACAGCTTTAGTATATGCATGTCCGGAGTCACCTAGTGCAG” was 58900 fluorescence intensity (a.u.).
“TTTGGAAATTATCTATGAATTTACCTAGTTTCATCGTCCACGGAGTCACCTAGTGCAG”: the binding signal is 4970 fluorescence intensity (a.u.).
Regarding “TGCCCCAATGATTTTGTACCACAGACCAGCTCAAGTTGCCCGGAGTCACCTAGTGCAG”, the binding signal was 4400 fluorescence intensity (a.u.).
The value for “GGAATTGGTAACAGCAAGCTTAACAGAGAAAGGTAGTCGACGGAGTCACCTAGTGCAG” was 8350 fluorescence intensity (a.u.); that for “ACTCACGCGCAATTAGCTGGTTTTGATGGGTCAGGAGGAACGGAGTCACCTAGTGCAG” was 5020 fluorescence intensity (a.u.); that for “TTTTAATTACTGATCTTCTTACAATTGCTTTTATGCTGTCCGGAGTCACCTAGTGCAG” was 19700 fluorescence intensity (a.u.).
The value for “TTAATTCTATCTAGTAGTAGAGTTAGTTATTTATATATTACGGAGTCACCTAGTGCAG” was 5310 fluorescence intensity (a.u.).
Then “ACGTAATTATAATTTATTTTGTTATGAGTTGGTTTATCACCGGAGTCACCTAGTGCAG”, with 62600 fluorescence intensity (a.u.); and “ATTTGATTTAAAACCTCAGTTTTCGATTGAGAGAAAATATCGGAGTCACCTAGTGCAG”, with 4350 fluorescence intensity (a.u.).
For “CTCAGCCTGATTAATCGGAGATAATGAGTCTACGAATTTGCGGAGTCACCTAGTGCAG”, the binding signal was 9790 fluorescence intensity (a.u.).
Then “ATCTCCAAAATTTTAAATTTTAATTAAAACCTAACTTACACGGAGTCACCTAGTGCAG”, with 6930 fluorescence intensity (a.u.).
Turning to “CTTTGTCTTTGTTTCTTGTTGATTGCAGGATCAAATCAACCGGAGTCACCTAGTGCAG”, the binding signal is 5330 fluorescence intensity (a.u.).
Then “TCCCCTTGATTGATTGATCACCATTATTATAACATCCTCTCGGAGTCACCTAGTGCAG”, with 64400 fluorescence intensity (a.u.); and “CGTAGATTTGACCGAACAAATTGTACAGTAATGTACTAGGCGGAGTCACCTAGTGCAG”, with 20100 fluorescence intensity (a.u.); and “CTAGTAATAACACTGACATCAATTAGCAATTTAGCATCCGCGGAGTCACCTAGTGCAG”, with 13200 fluorescence intensity (a.u.).
